From the supplement of paper PMC6555819

These sequences were tested on PPARg homodimer (NR concentration 180 nM) (assay: PBM binding z-score (relative to random genomic background probes); higher = stronger binding; sequences stand for … in GC…GCGATTGACAGCGTAGAATGAAGG).
Procedure, shortened: (§1)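 The probes on custom Agilent 4×180K protein-binding microarrays were double-stranded, with 34-nt variable regions bearing direct-repeat seeds, single-nucleotide variants, half-site ablations and random human genomic background sequences. Incubation lasted 1 h with ligand-free nuclear receptor dimers in PBS pH 7.4, 2% milk, 0.02% Triton X-100, 1 mM DTT, 0.2 mg/mL BSA and 0.4 mg/ml salmon testes DNA. Antibodies against each partner (one per run) detected bound dimers, and fluorescence scans were regression-normalized. Binding z-scores take the random background probes as reference.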
TCATATAGGTAACCAGGTGAAAGTCCGTAAGTTA was tested, and the PBM binding z-score was 1.14. TGAATGAGGCTATAAGATCAGGGAACGTTGCAAA was tested, and the PBM binding z-score was -0.853. CCGACTGGGCCAAGGTTACCATAACGCACAGCCA was tested, and the PBM binding z-score was 0.313. For AGAATGAGGTTATTAAGGTCAGGGAATTGCGGTC, the PBM binding z-score was 2.65. Work on CCTTACGAGTCACGAGGTTATAGCACGACGAGCG yielded a PBM binding z-score of 1.26. Sequence GCTATTAGTTGAAAGGGCCACCGAATGATTCTCG has a PBM binding z-score of 0.586. In the case of GCTATTAGTTGAAAGGGCAACCGCATGATTCTCG, the PBM binding z-score was 1.06. CCTGCTTGGTCATGGTCAGCTAATCTACAGTATG gave a PBM binding z-score of 0.0024. CAAACTAGGTCACAGAGTTCAAAGTCCGTGCGTA was tested, and the PBM binding z-score was 4.68. CGTCAAAGTTCACGGTAACGTAACAGAAAGCAGC was tested, and the PBM binding z-score was 2.72. For ATCTCTAGGTAAAGATAATTCAGTGAATGCAAAT, the PBM binding z-score was 0.141. GGAACAAGGGCATTCGAGTTGATAGCATGGCGAT was tested, and the PBM binding z-score was 0.614. With CCTACTGGGGCATAAGGTTACCATAAGCCAGCCC the PBM binding z-score was 1.28. Work on GATACAGGGTCAAGGCCAGAGCACGCGTATTGAT yielded a PBM binding z-score of 2.41. Work on CCTAGTTGGTCAAGGTCACTCACGCTATAGGTAC yielded a PBM binding z-score of 3.66. TAGCCTGGGTCATTGGGCCAGTATAGTACGCATC was tested, and the PBM binding z-score was 0.764. ATCTCTAGTTAAAAGTTCAGTGAATCCCGAGGAT gave a PBM binding z-score of 1.56. Sequence TCTGCTAGGTCAGTGGGTCAGCTAACGAGCTGCC has a PBM binding z-score of 1.24. In the case of CCTTACGGGTCACGAGGTTTTAGCACGACGAGCG, the PBM binding z-score was 2.12. For GCTTACGGGTCAAAGGCTATAGCATGAATAGAAT, the PBM binding z-score was 1.36. For AGAATGAGGTTATTAAGTTCAGGGAATTGCGGTC, the PBM binding z-score was 1.36. Work on ACAGACAGGTGATGAAGGTAACTCCGGCTATCAT yielded a PBM binding z-score of -0.227. In the case of ATCTCTAGGTAACAAGTTCAGTGAAAGAGAGGAC, the PBM binding z-score was 1.58. CGTCCAAGGTCAAACGTCAGTGAAGAGATGACGG showed a PBM binding z-score of 2.61. AGTCACAGTTCAGGACGAGGTAACGTAAAGCACG gave a PBM binding z-score of 0.443. ACAGACAGGTGAGTGAAGGTAGCTCAGCTGGACG gave a PBM binding z-score of -0.296. TTACCAAGGTGAAAGGTCGTTGGTGCACGCCTTG was tested, and the PBM binding z-score was 2.46. In the case of GCTGCTAGGTCAACTCATGGTCAGCTAAAGCTCG, the PBM binding z-score was 1.2. CGCACTAGGTCAAGGACAGTGAATCTCCGCACGC showed a PBM binding z-score of 1.2. For CCAACTAGGTCATCCAGGACAGTGAATACATTGA, the PBM binding z-score was 2.3. GCATATAGGTAGTACAAGGTGAAAGTCCGATTGT gave a PBM binding z-score of -0.146. In the case of GTGCCAAGGTGAATAGGTCGTTGATGAGTAGGCG, the PBM binding z-score was 1.02. CGTCCAAGGTCAATGCTATGTCAGTGAAAGCATT was tested, and the PBM binding z-score was 2.06. For CGTCCAAGGTCTATGCTAGGTCAGTGAAAGCATT, the PBM binding z-score was 0.128. Work on CGAACGAGGGCATGAGTTGATAGAAAATGCCGAT yielded a PBM binding z-score of 0.547. For CGTCCAAGGTGAAAGGTCAGTGAAGAGATGACGG, the PBM binding z-score was 3.24. Sequence CAAACTATGTCACAGAGGTCAAAGTCCGTGCGTA has a PBM binding z-score of 3.02. TCTTGAAGATCAAAGGTTAAGAAAGCCGAAGCCT gave a PBM binding z-score of 1.22. TTACCAAGGTGATAGGTCGTTGATGCACGCCTTG gave a PBM binding z-score of 1.26. TCTGCTTGGTCAGTTGGTCAGCTAACGAGCTGCC gave a PBM binding z-score of -1.35.

These sequences were tested on PXR:RXRa (NR concentration 270 nM, RXRa partner concentration 90 nM) in the same assay as above.
Procedure, shortened: as §1
In the case of TCATATAGGTAACCAGGTGAAAGTCCGTAAGTTA, the PBM binding z-score was 0.852. In the case of TGAATGAGGCTATAAGATCAGGGAACGTTGCAAA, the PBM binding z-score was -0.467. CCGACTGGGCCAAGGTTACCATAACGCACAGCCA was tested, and the PBM binding z-score was 0.153. Sequence AGAATGAGGTTATTAAGGTCAGGGAATTGCGGTC has a PBM binding z-score of 5.11. CCTTACGAGTCACGAGGTTATAGCACGACGAGCG gave a PBM binding z-score of 1.25. In the case of GCTATTAGTTGAAAGGGCCACCGAATGATTCTCG, the PBM binding z-score was -0.34. GCTATTAGTTGAAAGGGCAACCGCATGATTCTCG was tested, and the PBM binding z-score was 0.577. CCTGCTTGGTCATGGTCAGCTAATCTACAGTATG showed a PBM binding z-score of -0.154. CAAACTAGGTCACAGAGTTCAAAGTCCGTGCGTA showed a PBM binding z-score of 6.97. In the case of CGTCAAAGTTCACGGTAACGTAACAGAAAGCAGC, the PBM binding z-score was 4.93. ATCTCTAGGTAAAGATAATTCAGTGAATGCAAAT was tested, and the PBM binding z-score was 0.14. For GGAACAAGGGCATTCGAGTTGATAGCATGGCGAT, the PBM binding z-score was 3.18. For CCTACTGGGGCATAAGGTTACCATAAGCCAGCCC, the PBM binding z-score was 0.306. For GATACAGGGTCAAGGCCAGAGCACGCGTATTGAT, the PBM binding z-score was 3.86. For CCTAGTTGGTCAAGGTCACTCACGCTATAGGTAC, the PBM binding z-score was 3.73. TAGCCTGGGTCATTGGGCCAGTATAGTACGCATC was tested, and the PBM binding z-score was 1.44. ATCTCTAGTTAAAAGTTCAGTGAATCCCGAGGAT was tested, and the PBM binding z-score was 1.9. TCTGCTAGGTCAGTGGGTCAGCTAACGAGCTGCC gave a PBM binding z-score of 0.857. With CCTTACGGGTCACGAGGTTTTAGCACGACGAGCG the PBM binding z-score was 3.85. For GCTTACGGGTCAAAGGCTATAGCATGAATAGAAT, the PBM binding z-score was 3.22. AGAATGAGGTTATTAAGTTCAGGGAATTGCGGTC gave a PBM binding z-score of 5.65. ACAGACAGGTGATGAAGGTAACTCCGGCTATCAT gave a PBM binding z-score of 0.0944. Work on ATCTCTAGGTAACAAGTTCAGTGAAAGAGAGGAC yielded a PBM binding z-score of 1.71. Sequence CGTCCAAGGTCAAACGTCAGTGAAGAGATGACGG has a PBM binding z-score of 4.43. AGTCACAGTTCAGGACGAGGTAACGTAAAGCACG was tested, and the PBM binding z-score was 1.13. ACAGACAGGTGAGTGAAGGTAGCTCAGCTGGACG showed a PBM binding z-score of -0.618. In the case of TTACCAAGGTGAAAGGTCGTTGGTGCACGCCTTG, the PBM binding z-score was 4.31. For GCTGCTAGGTCAACTCATGGTCAGCTAAAGCTCG, the PBM binding z-score was 1.83. Sequence CGCACTAGGTCAAGGACAGTGAATCTCCGCACGC has a PBM binding z-score of 1.15. With CCAACTAGGTCATCCAGGACAGTGAATACATTGA the PBM binding z-score was 1.94. GCATATAGGTAGTACAAGGTGAAAGTCCGATTGT was tested, and the PBM binding z-score was 0.403. With GTGCCAAGGTGAATAGGTCGTTGATGAGTAGGCG the PBM binding z-score was 0.425. For CGTCCAAGGTCAATGCTATGTCAGTGAAAGCATT, the PBM binding z-score was 3.61. With CGTCCAAGGTCTATGCTAGGTCAGTGAAAGCATT the PBM binding z-score was 0.421. For CGAACGAGGGCATGAGTTGATAGAAAATGCCGAT, the PBM binding z-score was 0.565. CGTCCAAGGTGAAAGGTCAGTGAAGAGATGACGG was tested, and the PBM binding z-score was 4.74. Work on CAAACTATGTCACAGAGGTCAAAGTCCGTGCGTA yielded a PBM binding z-score of 5.88. With TCTTGAAGATCAAAGGTTAAGAAAGCCGAAGCCT the PBM binding z-score was 2.3. With TTACCAAGGTGATAGGTCGTTGATGCACGCCTTG the PBM binding z-score was 0.611. With TCTGCTTGGTCAGTTGGTCAGCTAACGAGCTGCC the PBM binding z-score was -0.535.
